Assay results taken from ChEMBL document CHEMBL1961873, “Compounds: GSK PKIS; Assays: Nanosyn kinase panel” (2012).

Columns and labels:
[1] = target: Tyrosine-protein kinase receptor UFO (Homo sapiens) (UniProt P30530); details: at 1 µM
[2] = target: Tyrosine-protein kinase Blk (Homo sapiens) (UniProt P51451); details: at 0.1 µM
[3] = target: Tyrosine-protein kinase Blk (Homo sapiens) (UniProt P51451); details: at 1 µM
[4] = target: T1, Cytoplasmic tyrosine-protein kinase BMX (Homo sapiens) (UniProt P51813); details: at 0.1 µM
T1 sequence (whole entry): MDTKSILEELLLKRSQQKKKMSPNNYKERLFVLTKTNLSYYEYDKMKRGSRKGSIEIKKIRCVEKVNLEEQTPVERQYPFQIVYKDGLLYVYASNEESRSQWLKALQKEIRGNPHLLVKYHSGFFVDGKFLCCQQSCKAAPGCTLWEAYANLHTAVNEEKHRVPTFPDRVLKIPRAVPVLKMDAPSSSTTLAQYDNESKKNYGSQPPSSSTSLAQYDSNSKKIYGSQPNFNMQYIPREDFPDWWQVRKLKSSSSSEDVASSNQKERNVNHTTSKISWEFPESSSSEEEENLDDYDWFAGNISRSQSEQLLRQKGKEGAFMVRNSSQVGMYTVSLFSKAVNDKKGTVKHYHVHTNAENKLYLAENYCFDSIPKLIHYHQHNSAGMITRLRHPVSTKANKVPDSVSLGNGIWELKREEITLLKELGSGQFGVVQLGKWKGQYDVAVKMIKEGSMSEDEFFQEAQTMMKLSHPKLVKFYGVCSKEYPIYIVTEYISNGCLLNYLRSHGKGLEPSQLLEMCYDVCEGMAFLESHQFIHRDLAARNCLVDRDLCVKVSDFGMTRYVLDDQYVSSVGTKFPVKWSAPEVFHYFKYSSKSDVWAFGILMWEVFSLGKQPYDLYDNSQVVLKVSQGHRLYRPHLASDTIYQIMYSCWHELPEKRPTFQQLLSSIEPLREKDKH

[5] = target: T1, Cytoplasmic tyrosine-protein kinase BMX (Homo sapiens); details: at 1 µM
[6] = target: Protein-tyrosine kinase 6 (Homo sapiens) (UniProt Q13882); details: at 0.1 µM
Sequence of Protein-tyrosine kinase 6 (Homo sapiens) (Q13882 whole entry, looked up): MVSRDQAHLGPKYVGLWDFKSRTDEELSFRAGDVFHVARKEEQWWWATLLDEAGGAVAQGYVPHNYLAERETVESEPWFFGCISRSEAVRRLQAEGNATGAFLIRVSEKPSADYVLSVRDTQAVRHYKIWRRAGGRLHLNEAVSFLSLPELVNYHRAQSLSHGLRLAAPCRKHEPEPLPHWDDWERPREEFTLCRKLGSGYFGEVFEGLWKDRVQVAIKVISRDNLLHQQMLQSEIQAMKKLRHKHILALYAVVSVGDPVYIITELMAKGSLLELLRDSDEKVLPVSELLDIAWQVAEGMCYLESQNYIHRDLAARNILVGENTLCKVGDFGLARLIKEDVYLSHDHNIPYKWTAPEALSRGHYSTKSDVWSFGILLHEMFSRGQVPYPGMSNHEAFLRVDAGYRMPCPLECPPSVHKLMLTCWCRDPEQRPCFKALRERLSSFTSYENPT

[7] = target: Protein-tyrosine kinase 6 (Homo sapiens) (UniProt Q13882); details: at 1 µM
[8] = target: Tyrosine-protein kinase BTK (Homo sapiens) (UniProt Q06187); details: at 0.1 µM
Sequence of Tyrosine-protein kinase BTK (Homo sapiens) (Q06187 whole entry): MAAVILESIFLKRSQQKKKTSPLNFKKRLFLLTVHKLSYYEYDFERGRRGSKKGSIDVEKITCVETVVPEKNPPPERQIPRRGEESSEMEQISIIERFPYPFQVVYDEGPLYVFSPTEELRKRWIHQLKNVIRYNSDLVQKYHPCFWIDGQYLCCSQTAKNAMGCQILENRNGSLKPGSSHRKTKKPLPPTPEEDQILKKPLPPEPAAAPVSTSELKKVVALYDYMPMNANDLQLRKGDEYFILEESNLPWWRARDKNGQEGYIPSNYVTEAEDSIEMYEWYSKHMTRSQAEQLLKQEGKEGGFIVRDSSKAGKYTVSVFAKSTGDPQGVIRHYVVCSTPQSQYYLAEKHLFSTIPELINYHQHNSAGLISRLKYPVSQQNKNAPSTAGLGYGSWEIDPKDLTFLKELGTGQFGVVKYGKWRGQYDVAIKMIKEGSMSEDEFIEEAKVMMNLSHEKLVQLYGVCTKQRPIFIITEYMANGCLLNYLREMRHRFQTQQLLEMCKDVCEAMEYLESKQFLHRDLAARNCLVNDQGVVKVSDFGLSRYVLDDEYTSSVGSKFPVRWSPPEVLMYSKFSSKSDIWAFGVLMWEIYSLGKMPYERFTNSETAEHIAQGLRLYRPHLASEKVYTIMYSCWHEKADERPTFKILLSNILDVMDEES

[9] = target: Tyrosine-protein kinase BTK (Homo sapiens) (UniProt Q06187); details: at 1 µM
[10] = target: Tyrosine-protein kinase CSK (Homo sapiens) (UniProt P41240); details: at 0.1 µM;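 further: value given is the averaged percent inhibition of CSK kinase activity, from the GSK PKIS kinase inhibitor set screening panel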
Sequence of Tyrosine-protein kinase CSK (Homo sapiens) (P41240 2-450 limits assumed): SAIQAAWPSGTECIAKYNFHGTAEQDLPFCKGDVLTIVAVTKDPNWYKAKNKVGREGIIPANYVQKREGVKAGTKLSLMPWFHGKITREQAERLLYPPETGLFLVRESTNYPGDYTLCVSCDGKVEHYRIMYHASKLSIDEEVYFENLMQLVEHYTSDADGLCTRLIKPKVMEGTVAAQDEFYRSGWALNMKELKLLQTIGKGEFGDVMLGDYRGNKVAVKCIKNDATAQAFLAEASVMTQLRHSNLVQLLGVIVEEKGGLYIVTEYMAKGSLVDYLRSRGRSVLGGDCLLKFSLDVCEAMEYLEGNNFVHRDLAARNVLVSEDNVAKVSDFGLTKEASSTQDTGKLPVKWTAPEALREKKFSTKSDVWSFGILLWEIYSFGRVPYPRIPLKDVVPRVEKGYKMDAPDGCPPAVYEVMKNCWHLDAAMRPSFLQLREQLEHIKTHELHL

Sequence of Tyrosine-protein kinase Blk (Homo sapiens) (P51451 2-505 limits assumed): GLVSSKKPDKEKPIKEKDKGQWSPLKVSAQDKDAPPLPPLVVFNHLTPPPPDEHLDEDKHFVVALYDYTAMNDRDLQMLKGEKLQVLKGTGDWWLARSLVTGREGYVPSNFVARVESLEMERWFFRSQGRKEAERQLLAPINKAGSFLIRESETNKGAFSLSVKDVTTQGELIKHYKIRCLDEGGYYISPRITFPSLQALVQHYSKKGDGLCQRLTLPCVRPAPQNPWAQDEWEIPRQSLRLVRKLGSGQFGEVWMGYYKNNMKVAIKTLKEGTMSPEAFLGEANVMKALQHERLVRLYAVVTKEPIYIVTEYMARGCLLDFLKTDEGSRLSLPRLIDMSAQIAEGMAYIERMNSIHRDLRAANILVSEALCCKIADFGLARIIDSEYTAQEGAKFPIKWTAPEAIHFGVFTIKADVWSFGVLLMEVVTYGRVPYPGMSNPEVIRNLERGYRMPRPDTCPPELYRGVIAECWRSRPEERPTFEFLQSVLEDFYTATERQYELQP
Sequence of Tyrosine-protein kinase receptor UFO (Homo sapiens) (P30530 whole entry): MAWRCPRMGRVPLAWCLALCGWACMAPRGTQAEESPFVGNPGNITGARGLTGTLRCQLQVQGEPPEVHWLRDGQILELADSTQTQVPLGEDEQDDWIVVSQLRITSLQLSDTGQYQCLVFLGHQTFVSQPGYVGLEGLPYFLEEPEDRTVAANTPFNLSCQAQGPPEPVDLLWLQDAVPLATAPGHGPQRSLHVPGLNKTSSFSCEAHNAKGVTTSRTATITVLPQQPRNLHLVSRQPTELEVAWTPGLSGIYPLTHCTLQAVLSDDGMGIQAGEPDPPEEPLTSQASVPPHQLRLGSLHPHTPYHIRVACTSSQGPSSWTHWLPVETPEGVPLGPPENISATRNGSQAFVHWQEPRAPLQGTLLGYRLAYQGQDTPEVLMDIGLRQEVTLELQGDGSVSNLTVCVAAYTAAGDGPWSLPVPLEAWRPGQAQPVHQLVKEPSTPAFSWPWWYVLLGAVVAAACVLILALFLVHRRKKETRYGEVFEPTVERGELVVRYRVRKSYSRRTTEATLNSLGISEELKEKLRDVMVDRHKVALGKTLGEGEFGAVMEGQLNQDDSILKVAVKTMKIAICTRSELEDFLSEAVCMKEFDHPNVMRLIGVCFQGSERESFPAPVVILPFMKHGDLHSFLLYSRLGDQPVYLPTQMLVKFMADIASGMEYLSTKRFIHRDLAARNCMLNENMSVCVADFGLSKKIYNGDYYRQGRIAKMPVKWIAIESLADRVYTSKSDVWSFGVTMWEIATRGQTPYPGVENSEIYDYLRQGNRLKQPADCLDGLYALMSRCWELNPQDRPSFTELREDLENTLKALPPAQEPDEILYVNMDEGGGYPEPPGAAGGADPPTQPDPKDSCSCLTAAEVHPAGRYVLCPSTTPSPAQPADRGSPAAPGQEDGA

SMILES | inhibition [1] [%] | inhibition [2] [%] | inhibition [3] [%] | inhibition [4] [%] | inhibition [5] [%] | inhibition [6] [%] | inhibition [7] [%] | inhibition [8] [%] | inhibition [9] [%] | inhibition [10] [%]
COc1cc2c(cc1Nc1nc(Nc3ccsc3C(N)=O)c3cc[nH]c3n1)N(C(=O)CN(C)C)CCC2(C)C | 85.5 | 3.19 | 6.26 | 3.79 | 5.73 | 5.95 | 19.2 | 0.08 | 1.1 | 2.59
CNC(=O)c1cncc(/C=C/c2ccccc2Cl)c1 | -0.52 | 3.84 | 4.55 | 1.47 | 8.42 | 0.17 | 10 | 1.39 | 2.01 | 0.04
O=C(O[C@H]1CN[C@H](C#Cc2cc3ncnc(Nc4ccc(Cc5ccccc5)cc4)c3s2)C1)N1CCOCC1 | -7.04 | 5.97 | 48.5 | 1.38 | 4.65 | -0.08 | 18.2 | -0.44 | 1.44 | -1.2
CNC(=O)c1cccc(C#Cc2cncnc2Nc2ccc(OCc3cccc(F)c3)c(Cl)c2)c1 | -0.81 | 1.53 | 1.17 | -1.48 | 1.31 | -0.91 | 2.87 | 2.52 | -0.29 | 1.96
CCc1nn2ncccc2c1-c1ccnc(NC2CC2)n1 | -2.77 | 1.77 | 3.32 | 3.6 | 5.18 | -0.52 | 1.65 | 0.24 | 0.76 | 0.85
COc1cc(N2CCN(C(C)C)CC2)ccc1Nc1nc(Nc2ccc(F)cc2C(N)=O)c2cc[nH]c2n1 | 42.4 | 1.9 | 3.73 | 1.88 | 5.02 | 4.84 | 31.2 | -0.63 | -0.07 | 1.42
COC(=O)Nc1nc2ccc(S(=O)(=O)c3ccc(NC(=O)Nc4cc(C(F)(F)F)ccc4F)cc3)cc2[nH]1 | -1.71 | 1.71 | 3.18 | 6.6 | 5.12 | 2.94 | 2.51 | 1.86 | 0.94 | 2.8
[O-][S+]1CCN(Cc2ccc(-c3ccc4ncnc(Nc5ccc(OCc6cccc(F)c6)c(Cl)c5)c4c3)o2)CC1 | -4.13 | 1.74 | 7.66 | 7.13 | 7.73 | 4.81 | 7.3 | -0.42 | 0.99 | 6.74
